Screening results (PubChem BioAssay)
PrPC TRFRET – reduces human prion protein on the cell surface | P04156 | cell surface PrPC, TR-FRET read-out | inhibition, % at 13.8 µM | 0.43% of 370,000 active | AID 720596; in the data active = inhibition above about 24%; note: 0% = median of the test wells and 100% = reference compound wells
ugtP null kill – kills S. aureus RN4220 lacking UgtP. 0.54% of 330,000 active. growth inhibition, % (concentration not given with the values). S. aureus RN4220 ugtP deletion, OD600 growth, 16 h; in the data active = growth inhibition above about 68%;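 note: plate controls were untreated wells for no effect and antibiotic for full effect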
Sa RN4220 lethal – kills Staphylococcus aureus RN4220 | S. aureus RN4220 growth, OD600, 16 h | 0.33% of 330,000 active | inhibition, % (test concentration not listed); in the data active = inhibition above about 85%;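 note: plate controls were untreated cells for no effect and reference antibiotic for full effect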
DUSP3 inh – DUSP3 (human) phosphatase inhibition. inhibition, % at 13.3 µM. 0.52% of 290,000 active. P51452. recombinant VHR phosphatase, pNPP absorbance. AID 1654; in the data active = inhibition above about 50%
PfHsp40 rescue – rescue of PfHsp40-mediated yeast toxicity. AID 504582. S. cerevisiae expressing PfHsp40, growth rescue, ATP luminescence. 0.68% of 340,000 active. growth rescue, % at 12.5 µM; in the data active = growth rescue above about 28%, passing the limit was not always enough;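 note: yeast W303a lacking pdr1 and pdr3 grown in galactose medium; growth measured after three days at 30 °C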
PrPC confirm – cell surface PrPC inhibition, TR-FRET confirmation; shares compounds with PrPC TRFRET; cell surface PrPC level; inhibition, % at 13.8 µM; 65% of 1,500 active; AID 743200; in the data active = inhibition above about 25%
LD9 cytotox – kills or reduces viability of LD9 cells in PrPc counter-screen; 29% of 1,500 active; LD9 cells cytotoxicity, luminescence viability; inhibition, % at 13.8 µM; AID 743201; shares compounds with PrPC TRFRET; in the data active = inhibition above about 9.5%
Numbers without * were called inactive; / = not tested or not shown. Shown are actives, neighbours in structure and some others; about 1.8% of the full set was active somewhere.

SMILES	PrPC TRFRET	ugtP null kill	Sa RN4220 lethal	DUSP3 inh	PfHsp40 rescue	PrPC confirm	LD9 cytotox
COc1cc(CN2CCN(Cc3cccc(OC)c3OC)CC2)cc(OC)c1	28*	15	4	4	0	-4	0
O=C(CSc1nc2sc3c(c2c(=O)n1-c1ccccc1)CCCC3)NN=Cc1ccccc1C(=O)O	/	-2	17	/	/	/	/
COc1ccc(C(=O)NNC(=O)CSc2nc(C(C)C)nc3ccccc23)cc1	81*	0	6	20	-1	101*	-17
CC(Sc1cnc2ccccc2n1)C(=O)O (stereo not given)	39*	9	6	28	-2	47*	0
NS(=O)(=O)c1ccc(CCNC(=O)c2cc(-c3ccccn3)nc3ccc(Br)cc23)cc1	29*	4	5	28	/	48*	21*
CCN(CC)c1ccc(Nc2nc(N3CCOCC3)c3ccccc3n2)cc1	20	-9	-3	19	1	/	/
CC(=O)c1sccc1NC(=O)c1ccccc1C(=O)O	47*	/	/	16	0	109*	-6
COC(=O)C1=C(c2c(C)noc2C)CC2CCC1N2C(=O)NC1CC1 (stereo not given)	/	7	6	/	/	/	/
COc1ccccc1C(=O)N/C(=N\c1nc(C)cc(C)n1)Nc1ccccc1	/	-14	23	/	/	/	/
CCOC(=O)CC1c2cc(F)ccc2S(=O)(=O)N1C1CCCCC1 (stereo not given)	/	-5	0	/	/	/	/
C/C(C=NNC(=O)c1cccc([N+](=O)[O-])c1)=C\c1ccccc1	/	-1	6	/	/	/	/
O=C(O)CCCCCCC1C(=O)NC(=O)N1CCC(O)C1CCCCC1 (stereo not given)	27*	-4	2	24	0	19	-8
Cc1ccc2[nH]c3c(=S)nc[nH]c3c2c1	129*	-4	5	26	0	147*	4
Cc1cc(C)cc(OCC(=O)NN=Cc2ccncc2)c1	/	4	6	/	/	/	/
CCCNc1nc(C)cc(-c2cc(C(=O)NCc3ccccc3)on2)n1	7	1	3	45	6	/	/
CC(=NOCON=C(C)c1ccc(F)cc1)c1ccc(F)cc1	/	18	0	/	/	/	/
CC(C)(C)c1ccc(S(=O)(=O)Nc2ccc(C(O)(C(F)(F)F)C(F)(F)F)cc2)cc1	26*	/	/	/	/	4	-4
CC(C)C(=O)NC(c1cccs1)c1cc([N+](=O)[O-])c2cccnc2c1O (stereo not given)	/	76	68	-4	1	/	/
CC=C(C)C(=O)OC(C(O)c1cc2ccc(=O)oc2cc1OC)C(C)(C)OC1OC(CO)C(O)C(O)C1O (stereo not given)	/	1	1	/	/	/	/
COc1cccc(C2CC(c3ccc(C)cc3)Nc3nc(N)nn32)c1 (stereo not given)	-1	10	3	16	0	/	/
O=C(NCCc1ccccn1)c1ccc(OC2CCN(CCc3ccccc3)CC2)cc1	45*	4	1	13	1	-1	7
CC(=O)O[C@H]1C(=O)[C@]2(C)[C@H]([C@H](OC(=O)c3ccccc3)[C@]3(O)C[C@H](OC(=O)[C@H](O)[C@@H](NC(=O)c4ccccc4)c4ccccc4)C(C)=C1C3(C)C)[C@]1(OC(C)=O)CO[C@@H]1C[C@@H]2O	28*	/	/	/	5	25*	4
COC(=O)c1c(-c2ccccc2)noc1C	-3	16	9	23	0	/	/
CC1NC(=O)c2cc([N+](=O)[O-])cc(I)c2OCCC(C(N)=O)NC(=O)C(CCCCN)NC1=O (stereo not given)	/	-2	6	/	/	/	/
COc1ccc(CCNC(=O)CSc2nn3c(=O)c(C)nnc3s2)cc1OC	25*	6	2	-5	0	3	-8
SMILES	PrPC TRFRET	ugtP null kill	Sa RN4220 lethal	DUSP3 inh	PfHsp40 rescue	PrPC confirm	LD9 cytotox
c1ccc(Nc2ccc(Nc3ccccc3)cc2)cc1	-4	-7	0	/	0	/	/
COc1cc2sc3cc(NCc4ccc5c(c4)OCO5)ccc3c(=O)c2cc1OC	39*	-4	21	/	1	67*	3
COc1ccc(CN2CCN(Cc3cccc(Oc4ccccc4)c3)CC2)c(OC)c1OC	-4	-2	-1	5	0	/	/
CC(=O)Nc1ccc(-c2csc(NNC(=O)c3ccccc3)n2)cc1	-8	-2	3	-2	-2	/	/
CCCN(C(=O)C(=O)Nc1ccc2nc3n(c(=O)c2c1)CCCCC3)c1ccc(OCC)cc1	31*	10	-1	-4	2	12	-2
Cn1c(SCC(=O)N2CCc3ccccc3C2)nnc1-c1ccncc1	41*	17	3	10	0	-5	-8
CCc1ccc(C(=O)NNc2cc(Cl)ccc2Cl)cc1	28*	11	3	25	1	25*	5
CC1=CC(C)CC(C)OC(=O)CC(c2ccc(O)cc2)NC(=O)C(Cc2c(Br)[nH]c3ccccc23)N(C)C(=O)C(C)NC(=O)C(C)C1 (stereo not given)	32*	/	/	/	7	25*	11*
CC1=NN(c2ccccc2)C(=O)C1C=C1C(=O)NC(=O)N(c2cc(C)cc(C)c2)C1=O (stereo not given)	/	-7	4	/	/	/	/
Oc1cccc2ccc(C=Cc3ccc(Br)s3)nc12	/	20	22	/	/	/	/
COc1ccc(/C=C/C(=O)Nc2ccc(-n3nncc3-c3ccc(OC)c(OC)c3)cc2)cc1OC	25*	-4	-5	-14	0	28*	9.9*
Cc1ncc(CO)c(C=NNC(=O)c2cc3c(s2)CCCC3)c1O	/	-5	11	/	/	/	/
CC1CN(C(=O)CCc2cc(C(C)(C)C)c(O)c(C(C)(C)C)c2)CC(C)O1 (stereo not given)	26*	-8	6	50	-1	29*	18*
N#Cc1c([N+](=O)[O-])cc([N+](=O)[O-])cc1S(=O)(=O)Cc1ccccc1	42*	57	34	/	17	84*	98*
CCCCn1c(=N)n(CC(=O)c2ccc(Br)s2)c2ccccc21	37*	-6	0	10	0	83*	28*
COC(=O)C1=C(c2c(C)noc2C)CC2CCC1N2C(=O)NC(C)C (stereo not given)	/	-11	2	/	/	/	/
NCCCCC1NC(=O)c2cc([N+](=O)[O-])cc(F)c2NCCCCC(C(N)=O)NC(=O)C(CCC(N)=O)NC1=O (stereo not given)	/	4	4	/	/	/	/
O=C(NC1CCCCCCC1)c1cc(COc2ccc3ncccc3c2)on1	28*	15	2	14	2	19	18*
Cc1c(NC(=O)C=Cc2cn(-c3ccccc3)nc2-c2ccccc2)c(=O)n(-c2ccccc2)n1C	/	1	0	/	/	/	/
CSc1ccccc1NS(=O)(=O)c1ccc2c(c1)OCCO2	8	3	11	-6	2	/	/
